Experimental data taken from PMC4336329 (PLoS ONE, 2015).
Out of some 310,000 compounds screened, about 14,000 (4.5%) showed an effect of 50% or more. The effect is printed as a negative number. The list comes from a sample in which strong results are over-represented; it also holds similar structures and randomly drawn compounds.

target: human ether-à-go-go-related gene (hERG) potassium channel (human, UniProt Q12809); assay: primary screen, population patch clamp on CHO cells stably expressing hERG; higher = less effect of the substance
Sequence (Q12809 whole entry, looked up): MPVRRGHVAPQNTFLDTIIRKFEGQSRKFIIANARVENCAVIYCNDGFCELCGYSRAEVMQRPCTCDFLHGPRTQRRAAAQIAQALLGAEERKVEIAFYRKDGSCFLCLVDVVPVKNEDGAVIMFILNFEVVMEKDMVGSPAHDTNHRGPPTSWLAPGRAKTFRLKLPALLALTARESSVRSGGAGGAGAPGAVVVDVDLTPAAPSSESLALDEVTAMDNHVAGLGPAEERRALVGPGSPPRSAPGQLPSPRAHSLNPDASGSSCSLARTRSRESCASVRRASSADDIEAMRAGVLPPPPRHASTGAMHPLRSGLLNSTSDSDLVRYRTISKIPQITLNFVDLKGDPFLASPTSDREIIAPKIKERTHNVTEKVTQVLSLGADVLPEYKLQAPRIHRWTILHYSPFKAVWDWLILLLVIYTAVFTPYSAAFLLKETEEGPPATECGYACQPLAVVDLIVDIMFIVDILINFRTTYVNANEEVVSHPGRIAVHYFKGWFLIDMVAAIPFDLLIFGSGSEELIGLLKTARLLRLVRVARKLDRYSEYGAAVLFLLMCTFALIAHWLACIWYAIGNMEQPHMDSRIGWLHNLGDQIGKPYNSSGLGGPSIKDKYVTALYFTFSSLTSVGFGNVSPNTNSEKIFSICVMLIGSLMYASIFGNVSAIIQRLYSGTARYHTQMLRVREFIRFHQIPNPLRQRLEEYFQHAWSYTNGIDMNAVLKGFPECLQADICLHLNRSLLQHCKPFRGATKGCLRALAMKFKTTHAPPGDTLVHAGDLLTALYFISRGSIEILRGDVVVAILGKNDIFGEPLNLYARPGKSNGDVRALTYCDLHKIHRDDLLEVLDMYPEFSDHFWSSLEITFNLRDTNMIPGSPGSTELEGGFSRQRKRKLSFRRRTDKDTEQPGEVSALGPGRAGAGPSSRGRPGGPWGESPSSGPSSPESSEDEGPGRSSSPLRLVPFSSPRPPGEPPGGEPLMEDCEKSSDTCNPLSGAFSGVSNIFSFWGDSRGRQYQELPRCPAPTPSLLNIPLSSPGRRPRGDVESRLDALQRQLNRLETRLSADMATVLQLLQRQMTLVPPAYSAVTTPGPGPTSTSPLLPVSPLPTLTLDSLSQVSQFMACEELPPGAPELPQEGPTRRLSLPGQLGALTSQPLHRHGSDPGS
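Note: peak tail current of the secondary pulse compared with the same well before compound.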

SMILES	hERG current change (%, negative = inhibition) at 10uM [%]
CC(C(=O)N(C)Cc1ccccc1)N1CCN(C/C=C/c2ccccc2)CC1 (centres unmarked)	-78.9
CCc1nc(N(CC)CC)c2oc3ccccc3c2n1.Cl	-21.1
Cc1ccc2nc(SCC(=O)c3ccccc3)nc(=O)n2c1	-10.1
Cc1nc2c(-c3ccc(F)cc3)c(C)nn2c(C)c1CCC(=O)N1CCC2(CC1)OCCO2	-67.8
Cc1cccc(NC(=O)CN2C(=O)S/C(=C\c3ccccn3)C2=O)c1	30.2
c1ccc(CSc2nnc(-c3cccs3)n2Cc2ccco2)cc1	-46.8
Cc1sc2nc(CN3CCOCC3)nc(NS(=O)(=O)c3ccccc3)c2c1C	9.1
COc1ccc(N2CC(C(=O)N3CCN(C(=O)c4ccco4)CC3)CC2=O)cc1 (centres unmarked)	-53.3
Cl.N#Cc1ccc(OCC(=O)N2CCN(Cc3ccc4c(c3)OCO4)CC2)cc1	-68.1
CCC(C)C(NC(=O)C1CCC(C)CC1)C(=O)NC(C(=O)OC)C(C)C (centres unmarked)	-0.903
COc1ccc2c(c1OC)C(=O)OC2C1c2c(cc3c(c2OC)OCO3)CCN1C.Cl.O (centres unmarked)	-13.7
Cc1ccc(-c2cccc(OC(=O)c3ccccc3F)c2)cc1	5.02
O=[N+]([O-])c1ccc(-n2nnnc2-c2ccccc2)c([N+](=O)[O-])c1	6.9
COc1ccc(/C=C/C(=O)NCCCN2CCCCCC2)cc1	-58.3
COc1ccc(N=NC2=C(O)CC(C)(C)CC2=O)cc1	-9.39
Cc1ccccc1-c1nn(-c2ccccc2)cc1C(=O)NCC(c1ccco1)N1CCCC1 (centres unmarked)	-14.3
C#Cc1cccc(-n2nnc(C(C)=O)c2C)c1	15.5
Cc1nn(C)c(C)c1CNC(=O)Nc1cccc(Cl)c1	6.93
CCOC(=O)N1CCN(C(=O)Nc2cccc(Cl)c2)CC1	2.81
Cc1ccc(S(=O)(=O)N2CCC(C(=O)OCc3ccc([N+](=O)[O-])cc3)CC2)cc1	-69.8
Cc1ccc(S(=O)(=O)N2CCCCC2)cc1C(=O)N1CCN(CCO)CC1	3.41
CCOc1ccc(C(NC(=O)CC)c2c(O)ccc3ccccc23)cc1 (centres unmarked)	-7.96

SMILES	hERG current change (%, negative = inhibition) at 10uM [%]
O=P(O)(O)O.c1ccc(CSCCc2ccncc2)cc1	-5.48
CCOC(=O)C1CCCN(CC(O)COc2ccccc2C(C)=O)C1.Cl (centres unmarked)	-46.2
COCCCNC(=O)c1cc2c(-c3ccc(Cl)cc3)nn(C)c2s1	-3.72
CCc1ccc2[nH]cc(C(=O)OCCOC)c(=O)c2c1	4.42
COc1cc(OC)c2c(-c3ccccc3)cc(=O)oc2c1C(CC(=O)N1CCOCC1)c1ccc2c(c1)OCO2 (centres unmarked)	1.51
Cc1cccc(NC(=S)NC2CC3CCCC(C2)N3Cc2cccs2)c1 (centres unmarked)	-35.9
O=C(C1CCCCC1)N1CCC(c2nc3ccccc3[nH]2)CC1	-5.51
CC(=O)NC(CC(=O)OCC(=O)c1c(N)n(CC(C)C)c(=O)n(C)c1=O)c1ccccc1 (centres unmarked)	-3.32
Cc1cc(N2CCOCC2)nc2ccc(NC(=S)NC(C)C)cc12	-12.4
CCN(CC)CCNc1cc(C)c(C#N)c2nc3ccccc3n12	-20.6
C/C(=C\c1cc(C(=O)O)c(C)o1)CO	12.9
COCc1ccc(C(=O)N2CCCC(N3CCN(c4ccc(F)cc4)CC3)C2)o1 (centres unmarked)	-47.3
COc1c2c(cc3c1C(CC(O)Cc1ccccc1)N(C)CC3)OCO2 (centres unmarked)	-61.3
O=C(NNc1cccc(Cl)n1)C(F)(F)F	17.2
COc1ccc(C(=O)Nc2cc(-c3nn4c(C)nnc4s3)ccc2C)cc1	-41.8
Cc1ccccc1NC(=O)CNC(=O)Cc1cccc2ccccc12	1.16
O=C(c1cc([N+](=O)[O-])ccc1Cl)N1CCN(c2ccc(F)cc2)CC1	-27.9
O=C(c1ccc(F)cc1)N1CCN(c2ncccn2)CC1	-1.2
Cc1ccc(-c2nn3c(C)nnc3s2)cc1NCc1c(F)cccc1Cl	2.39
Cc1ccccc1OCC(=O)Nc1cc(S(=O)(=O)N2CCCCC2)ccc1N1CCN(C)CC1	-28.3
CN(c1ccc(C(=O)N2CCN(Cc3ccc4c(c3)OCO4)CC2)cc1)S(=O)(=O)c1ccccc1	-38.3
Cc1ccccc1NC(=O)c1cccc(Cn2cc(Br)c([N+](=O)[O-])n2)c1	-3.63

SMILES	hERG current change (%, negative = inhibition) at 10uM [%]
Cc1ccsc1C(=O)C1CCCN(Cc2ccc(O)cc2)C1 (centres unmarked)	-22.9
CCC(C)(C)NC(=O)C(c1cccnc1)N(C(=O)c1csnn1)c1ccccc1 (centres unmarked)	-22.7
Brc1ccc(OCCCCCN2CCOCC2)cc1.O=C(O)C(=O)O	-63.8
CC(CC(=O)Nc1ccc(F)cc1F)S(=O)(=O)c1ccc2c(c1)NC(=O)CO2 (centres unmarked)	-9
CCn1cc(C(=O)NCc2cccc(F)c2)c(=O)c2cc(F)c(N3CCN(C(=O)c4ccco4)CC3)cc21	-21
Cc1ccc(C(=O)N/C(=C\c2ccco2)C(=O)NCCN2CCOCC2)cc1	-23.2
C=CCn1c(COc2ccc(Cl)cc2)nnc1SCC(=O)N/N=C/c1ccccc1	-7.71
O=C(NCCN1CCOCC1)/C(=C/c1ccccc1)NC(=O)c1ccccc1	-16.4
Cn1c(C(=O)N2CCCC(C(=O)c3ccc(C(F)(F)F)cc3)C2)cc(=O)n(C)c1=O (centres unmarked)	-71.7
COc1ccc(S(=O)(=O)Nc2nc3ccccc3nc2NCC2CCCO2)cc1 (centres unmarked)	5.29
CCN1CCN(C(=O)c2ccc(CNS(=O)(=O)c3cccc(OC)c3)cc2)CC1	40.7
COc1ccc(OC)c(CN2CCN(C(=O)c3cccc(S(=O)(=O)Nc4ccccc4OC)c3)CC2)c1	-38.2
CC(C)CN(C(=O)COC(=O)c1ccc2c(c1)NC(=O)CS2)C1CCS(=O)(=O)C1 (centres unmarked)	13.1
CC12CCC(CC1=O)C2(C)C (centres unmarked)	8.29
COc1ccc(C(=O)C2CCCN(Cc3ccc4nonc4c3)C2)cc1OC (centres unmarked)	-67.4
CCOC(=O)C1CCN(CCC(=O)Nc2ccc(Cl)cc2)CC1	-62.4
CCOC(=O)C1CCN(C/C=C/c2ccccc2OC)CC1	-20.5
Cc1nc2sc(C(c3ccc(F)cc3)N3CCOCC3)c(O)n2n1 (centres unmarked)	9.62
Cc1c(C(=O)Nc2ccc(OCc3ccccc3)cc2)cccc1[N+](=O)[O-]	-0.125
CN(C)S(=O)(=O)c1ccc(NC(=O)CN2CCN(c3ccccn3)CC2)cc1	13.9
CCCN=C(C)c1c(-c2ccccc2)[nH]n(-c2nc3ccccc3s2)c1=O	-7.79
CCCOc1ccc(C2/C(=C(/O)c3ccccc3)C(=O)C(=O)N2CCCN(C)C)cc1OC (centres unmarked)	5.35

SMILES	hERG current change (%, negative = inhibition) at 10uM [%]
COc1ccc(-c2nn(CCC#N)cc2C(=O)Nc2cccc([N+](=O)[O-])c2)cc1OC	-57.9
Cc1ccccc1C(=O)OC1OC(=O)C(Cl)=C1N1CCOCC1 (centres unmarked)	-20.1
CC(C)(C)c1nc2scc(-c3ccc(Br)cc3)c2c(=O)o1	7.26
CCOC(=O)c1c(NC(=S)NCc2ccccc2)sc2c1CCN(C(=O)OCC)C2	32.8
CC(=O)OCC(=O)[C@@]1(OC(C)=O)[C@@H](C)C[C@H]2[C@@H]3C[C@H](F)C4=CC(=O)C=C[C@]4(C)[C@@]3(F)[C@@H](O)C[C@@]21C	-15.1
COc1ccc(NC(=O)c2cc(S(=O)(=O)NCC3COc4ccccc4O3)ccc2F)cc1 (centres unmarked)	-19.1
O=C(c1ccc2c(c1)OCO2)N1CCOCC1	17.5
C/C(=N\NC(=S)Nc1cc(S(=O)(=O)N2CCOCC2)ccc1Cl)c1ccc(N2CCOCC2)cc1	6.22
COc1cc(CN(C)Cc2cc(=O)oc3cc(C)c(Cl)cc23)ccc1OC(F)F	12
CC(=O)c1cccc(N(CC(=O)Nc2ccc(S(=O)(=O)N3CCOCC3)cc2)S(C)(=O)=O)c1	8.48
COCCCNC(=O)Cn1nnc(-c2ccc(NC(=O)c3ccccc3OC)cc2)n1	6.89
Cc1ccsc1C(=O)C1CCCN(Cc2ccc(-n3cccn3)cc2)C1 (centres unmarked)	-67.7
Cc1cccc(-n2c(N)c(C(=O)NCCN3CCOCC3)c3nc4ccccc4nc32)c1	-57.1
Cc1ccc(S(=O)(=O)N2CCN(c3ccccc3)CC2)cc1C	6.82
CCCn1c(N)c(C(=O)CN(C)CC(=O)Nc2cccc(F)c2)c(=O)[nH]c1=O	-75.1
CC1CC(C)CN(C/C=C/c2ccccc2[N+](=O)[O-])C1 (centres unmarked)	-55.9
N#CC1(NC(=O)COc2ccc3oc4ccccc4c3c2)CCCCC1	12.1
O=C(CCN1CCN(Cc2ccccc2)CC1)Nc1ccccc1Cl	-46.2
S=C(NCc1ccccc1)N1CCCCC1	-1.03
CN(CC(=O)Nc1cccc(F)c1)C(=O)/C=C/c1cc(Br)ccc1OC(F)F	-54.8
